About 83,000 compounds went through this panel and 20% of them were active in at least one assay; those are over-represented in the sample as a whole.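 96-well plates, one dose, 48 hours. Percent growth reported; active if below 10.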 A number with no mark means an inactive call. Activity calls are given as the source filed them.
Tested on: SR leukemia
Experiment: NCI-60 one-dose screen, 48 h (100 = growth as untreated, 0 = no growth, -100 = all killed)
Conditions: 10 µM

SMILES | growth
CC1(C)CNC(=O)N1 | 95.2%
Nc1ccn([C@@H]2O[C@H](COP(=O)(O)O[C@@H]3C[C@H](n4cc(F)c(=O)[nH]c4=O)O[C@@H]3COP(=O)(O)O[C@@H]3C[C@H](n4cc(F)c(=O)[nH]c4=O)O[C@@H]3COP(=O)(O)O[C@@H]3C[C@H](n4cc(F)c(=O)[nH]c4=O)O[C@@H]3COP(=O)(O)O[C@@H]3C[C@H](n4cc(F)c(=O)[nH]c4=O)O[C@@H]3COP(=O)(O)O[C@@H]3C[C@H](n4cc(F)c(=O)[nH]c4=O)O[C@@H]3COP(=O)(O)O[C@@H]3C[C@H](n4cc(F)c(=O)[nH]c4=O)O[C@@H]3COP(=O)(O)O[C@@H]3C[C@H](n4cc(F)c(=O)[nH]c4=O)O[C@@H]3COP(=O)(O)O[C@@H]3C[C@H](n4cc(F)c(=O)[nH]c4=O)O[C@@H]3COP(=O)(O)O[C@@H]3C[C@H](n4cc(F)c(=O)[nH]c4=O)O[C@@H]3COP(=O)(O)O[C@@H]3C[C@H](n4cc(F)c(=O)[nH]c4=O)O[C@@H]3COP(=O)(O)OCCOCCOCCOCCOCCOCCO)[C@H](O)C2O)c(=O)n1 (stereo partly drawn) | 44.3%
CCCCN(CCCC)c1ccc(C(=NC(C)CCCN(CC)CC)c2ccc(N(C)C)cc2)cc1 (stereo not drawn) | -26.2% (active)
Cc1nc2cc(-n3c(-c4ccc(F)cc4)nc4ccccc4c3=O)ccc2n1Cc1ccccc1 | -7.66% (active)
CN(C)Cc1cccs1 | 114%
CCCCCCCCCCCCc1ccc(C(=O)/C=C/C(=O)O)cc1 | -28.1% (active)
Nc1nsc(C(=O)c2ccc(O)cc2)n1 | 99.2%
O=C(CSc1nnc(-c2ccc(Cl)cc2)o1)c1ccccc1 | 94%
NC1CCC(Nc2nc(NCc3ccc(-c4cccs4)nc3)c3ncn(C4CCCC4)c3n2)CC1 (stereo not drawn) | -33.2% (active)
CCCCOCC(=O)NC(NP(=O)(N(C)C)N(C)C)C(Cl)(Cl)Cl (stereo not drawn) | 111%
CCOc1ccc(-n2cc(-c3ccc(N(C)C)cc3)[n+]3c2CCCCC3)cc1 | 27.3%
CCC1(C)OC(=O)NC1=O (stereo not drawn) | 115%
CC(=O)Nc1ccc(Sc2ccc(NC(C)=O)cc2)cc1 | 92.9%
O=C1CC[C@@H](C(=O)N[C@H]2CSSC[C@@H](C(=O)NCCc3ccccc3)NC(=O)[C@H](Cc3ccccc3)NC(=O)[C@@H]3CCCN3C(=O)[C@@H]3CCCN3C2=O)N1 | 94.5%
O=C1CC(c2cccc(-c3cccnc3)c2)=Nc2ccc(Br)cc2N1 | 51.1%
Clc1cc(Cl)c(OCCCCCCN2CCNCC2)c(Cl)c1 | -13.9% (active)
CCCCCC(CCC)COC(=O)c1ccc(OC)cc1 (stereo not drawn) | 101%
O=c1oc2cc(OS(=O)(=O)C3CC3)ccc2c2c1CCCCCC2 | 52.7%
C=C1C(=O)O[C@H]2[C@H]1CC/C(COC(=O)OCCCCCOC(=O)OC/C1=C/CC[C@@]3(C)O[C@H]3[C@H]3OC(=O)C(=C)[C@@H]3CC1)=C\CC[C@@]1(C)O[C@@H]21 | -20.1% (active)

SMILES | growth
CCOC(=O)c1c(Cl)c2c(n1Cc1cccc(OC)c1)-c1oncc1CC2 | 8.61% (active)
COc1cc2nc(Sc3sc(N)nc3C)n(-c3ccc(Oc4ccccc4)cc3)c(=O)c2cc1OC | -43.4% (active)
CCCCCCCCCCN=C(c1ccc(N(C)C)cc1)c1ccc(N(C)C)cc1 | 23%
Cc1cccc2c(Nc3ccc(NS(C)(=O)=O)cc3)c3ccc([N+](=O)[O-])cc3nc12 | 2.56% (active)
C[C@H](NC(=O)[C@@H]1CSSC[C@@H](NC(=O)Cc2nc3ccccc3cc2O)C(=O)NCC(=O)N1C)c1ccccc1 | -3.15% (active)
O=C(Nc1ccc(CN2CCOCC2)cc1)c1ccc(-c2cc(Cl)ccc2Cl)o1 | -12.9% (active)
COc1c(-c2c3sc(=O)[nH]c3nc3c2c(=O)[nH]n3C(C)C)cc2c(c1OC)OCO2 | 84.9%
COc1ccc(-c2nnc(SCC(=O)c3ccccc3)o2)cc1 | 100%
S=c1c2ncccc2c(-c2ccccn2)nn1Cc1ccccn1 | 87.2%
COc1cc(C2C=C(c3ccc(Cl)c(Cl)c3)N=C3SC(C)=CN32)cc(OC)c1OC (stereo not drawn) | -11.9% (active)
O=C(NCCc1nccs1)c1cnc2c(S)cccc2c1 | 14.6%
N#Cc1c(-c2ccccc2)nc(SCC(=O)N2CCOCC2)[nH]c1=O | 90.1%
CCCCCCN=C(N)CCCCCCCCCCC(N)=NCCCCCC | 61.7%
CNC(=O)c1cc(Oc2ccc(NC(=O)Nc3ccc(Cl)c(C(C)(C)C)c3)c(F)c2)ccn1 | 43.4%
CN(C)c1ccc2c(c1)OC(N)=C(C#N)C2c1ccc2c(c1)CCO2 (stereo not drawn) | 38.2%
CCc1c(C(=O)NCc2c(O)ccc3cccc(O)c23)[nH]c(C)c1C(C)=O | 30.5%
CC(=O)c1ccc(NCn2nc(-c3ccc(Cl)cc3)oc2=S)cc1 | 85.1%
COC(=O)c1cnc2c(c1)Oc1ccc(Cl)cc1-c1cc(C)nn1-2 | 89.3%
Clc1cc(Cl)c(Cl)c(-c2nc(-c3cccnc3)cs2)c1 | 9.83% (active)
